# Records with an inconclusive call do not appear. Entries that show only a call come without a potency. Activity calls are given as the source filed them. Unless noted, calls come from the whole dose curve; as a rule, active = well fitted curve in the direction sought with a large enough effect; inconclusive = small, poorly fitted or top-dose-only effect, or another doubt; inactive = no such curve, though single readings can be large; an effect the other way counts as inactive or inconclusive.
# Tests used:
# [1] = Cell Viability - LYMP2-001 (AID 921);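 note: cells exposed to compound for 24 h at 37 °C; nearly all actives have a fitted effect of over 70% in size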; note: potency is the fitted concentration of half-maximal effect
# Method in brief: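 CellTiter-Glo luminescence (intracellular ATP) after 24 hr compound exposure at 37 C, 2500 lymphoblastoid cells/well in complete medium. AC50 fitted with standard Hill equation; tetraoctylammonium bromide positive control.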
# [2] = MultiTox-Fluor Cytotoxicity Assay - LYMP1-001 - Dead Cells (AID 946);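 note: cells exposed to compound for 16 h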; note: potency is the fitted concentration of half-maximal effect
# Method in brief: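 AC50 from Hill fit of concentration-response; data normalized to DMSO (basal) and 15 uM tetraoctylammonium bromide (100%). LYMP1-001 lymphoblastoid cells, 2500/well, 16 hr compound at 37 C; dead-cell protease fluorescence, Ex/Em 485/520.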
# [3] = MultiTox-Fluor Cytotoxicity Assay - LYMP1-001 - Live Cells (AID 947)
# [4] = Cell Viability - LYMP1-002 - Assay at 16 hr (AID 948); note: potency is the fitted concentration of half-maximal effect
# Method in brief: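 LYMP1-002 human lymphoblastoid cells, 2500/well; 5 hr 37 C; cpd 16 hr 37 C; CellTiter-Glo 30 min RT; luminescence (ATP). Concentration-response, Hill-fit AC50. Pos ctrl tetraoctylammonium bromide.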
# [5] = MultiTox-Fluor Cytotoxicity Assay - LYMP1-002 - Live Cells (AID 955);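 note: cells exposed to compound for 16 hours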; note: potency is the fitted concentration of half-maximal effect
# Method in brief: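 Cells were seeded at 2500 per well and incubated 5 hr. Compounds were then added for 16 hr at 37 C, followed by MultiTox-Fluor reagent for 60 min at room temperature and fluorescence reading of viable-cell protease signal.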
# [6] = MultiTox-Fluor Cytotoxicity Assay - LYMP1-002 - Dead Cells (AID 960);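 note: cells exposed to compound for 16 h at 37 °C; nearly all actives have a fitted effect of over 60% in size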
# Method in brief: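 Cells were plated, rested 5 hr, then treated with compound dilution series for 16 hr at 37 C. After adding substrate reagent and 60 min at room temperature, dead-cell protease fluorescence gave concentration-response curves fitted by the Hill equation.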
# [7] = MultiTox-Fluor Cytotoxicity Assay - LYMP1-003 - Dead Cells (AID 961);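 note: cells exposed to compound for 16 h at 37 °C; nearly all actives have a fitted effect of over 70% in size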; note: potency is the fitted concentration of half-maximal effect
# Method in brief: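 Human lymphoblastoid LYMP1-003 cells (2500/well) were treated with compounds for 16 hr at 37 C in complete medium. Dead-cell protease release was read by bis-AAF-R110 fluorescence (Ex/Em 485/520). AC50 came from Hill fits, normalized to DMSO and 15 uM tetraoctylammonium bromide.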
# [8] = target: Pyruvate kinase (Leishmania mexicana) (UniProt Q27686); assay: qHTS Validation Assay for Inhibitors of Leishmania Mexicana Pyruvate Kinase (AID 945)
# Method in brief: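 An endpoint luciferase assay: 0.2 nM LmPYK E451W turns over 0.5 mM PEP with 0.1 mM ADP for 1 h at room temperature, pH 7.2, before PKLight addition. Values are normalized to DMSO-only wells.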
# [9] = target: Pyruvate kinase PKM (Homo sapiens) (UniProt P14618); assay: qHTS Assay for Activators of Human Muscle Pyruvate Kinase (AID 954; active = well fitted curve in the direction sought with a large enough effect, not every such curve was filed as active)
# Method in brief: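 A coupled luminescent readout tracked ATP made from ADP by purified PKM2. Final conditions included 0.1 nM enzyme, PEP and ADP at 0.5 and 0.1 mM, pH 7.2 imidazole buffer with BSA, and a one-hour room-temperature reaction.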
# [10] = target: Muscarinic acetylcholine receptor M1 (Rattus norvegicus) (UniProt P08482); assay: qHTS Assay for Antagonists of Acetylcholine Muscarinic M1 Receptor: Kinetic Measurement of Intracellular Calcium Response (AID 943);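 note: Fluo-4 calcium signal as peak divided by basal fluorescence over 4 min; series mostly up to about 35 µM; nearly all actives have a fitted effect of over 75% in size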
# Method in brief: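 Antagonism is measured as inhibition of the carbachol-evoked calcium rise in CHO cells transfected with rat M1. Cells are dye-loaded, exposed to compound for 10 min, then stimulated with 100 nM carbachol (EC80).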
# [11] = target: Muscarinic acetylcholine receptor M1 (Rattus norvegicus) (UniProt P08482); assay: qHTS Assay for Antagonists of Acetylcholine Muscarinic M1 Receptor: Measurement of IP-One Response (AID 944); note: nearly all actives have a fitted effect of over 75% in size
# Method in brief: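 Antagonist mode with rat M1 receptor transfected into CHO cells. Compound is added first for 10 min, carbachol at its EC80 follows for 30 min, and lysis reagents then allow TR-FRET detection of accumulated IP1.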
# Sequence of Pyruvate kinase PKM (Homo sapiens) (P14618 whole entry, looked up): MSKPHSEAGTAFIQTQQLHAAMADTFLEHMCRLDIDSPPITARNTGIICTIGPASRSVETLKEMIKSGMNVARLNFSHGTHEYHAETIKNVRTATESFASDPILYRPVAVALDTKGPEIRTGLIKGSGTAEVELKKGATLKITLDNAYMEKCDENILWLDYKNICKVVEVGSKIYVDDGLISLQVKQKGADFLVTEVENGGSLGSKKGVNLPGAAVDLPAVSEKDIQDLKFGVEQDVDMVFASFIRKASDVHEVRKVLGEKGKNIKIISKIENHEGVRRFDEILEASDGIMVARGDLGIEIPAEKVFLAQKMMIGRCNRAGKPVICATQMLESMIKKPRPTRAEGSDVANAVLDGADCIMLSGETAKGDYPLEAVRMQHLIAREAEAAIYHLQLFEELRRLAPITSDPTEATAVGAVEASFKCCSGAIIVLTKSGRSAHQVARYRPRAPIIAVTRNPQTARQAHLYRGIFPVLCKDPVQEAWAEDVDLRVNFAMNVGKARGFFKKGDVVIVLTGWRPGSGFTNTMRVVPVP
# Sequence of Muscarinic acetylcholine receptor M1 (Rattus norvegicus) (P08482 whole entry, looked up): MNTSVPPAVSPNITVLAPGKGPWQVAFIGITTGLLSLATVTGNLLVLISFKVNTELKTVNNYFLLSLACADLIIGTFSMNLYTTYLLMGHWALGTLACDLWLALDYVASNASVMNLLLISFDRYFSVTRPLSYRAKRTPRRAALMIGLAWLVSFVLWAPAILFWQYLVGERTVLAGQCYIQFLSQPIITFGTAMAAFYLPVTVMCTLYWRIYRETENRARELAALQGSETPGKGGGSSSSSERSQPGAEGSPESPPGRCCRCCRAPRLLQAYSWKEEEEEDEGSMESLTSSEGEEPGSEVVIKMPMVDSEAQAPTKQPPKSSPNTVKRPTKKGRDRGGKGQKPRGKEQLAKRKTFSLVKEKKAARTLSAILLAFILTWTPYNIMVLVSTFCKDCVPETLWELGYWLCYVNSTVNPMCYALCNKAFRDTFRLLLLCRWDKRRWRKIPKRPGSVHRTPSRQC
# Sequence of Pyruvate kinase (Leishmania mexicana) (Q27686 2-499 E452W): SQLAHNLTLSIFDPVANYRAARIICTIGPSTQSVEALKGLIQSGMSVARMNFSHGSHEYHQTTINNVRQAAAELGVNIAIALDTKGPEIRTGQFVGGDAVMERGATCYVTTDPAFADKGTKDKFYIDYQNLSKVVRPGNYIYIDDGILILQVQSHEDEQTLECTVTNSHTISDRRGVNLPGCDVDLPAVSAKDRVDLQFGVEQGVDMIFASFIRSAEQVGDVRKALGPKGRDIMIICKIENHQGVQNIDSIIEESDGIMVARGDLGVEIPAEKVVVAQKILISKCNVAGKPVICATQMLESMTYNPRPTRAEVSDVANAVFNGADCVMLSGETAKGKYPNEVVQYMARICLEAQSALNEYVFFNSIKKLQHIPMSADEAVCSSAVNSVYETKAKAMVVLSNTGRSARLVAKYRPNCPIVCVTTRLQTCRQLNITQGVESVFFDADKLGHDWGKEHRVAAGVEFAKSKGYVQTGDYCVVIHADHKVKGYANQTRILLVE
smiles,measurement,setting,value
NCCO,Potency,[1],inactive
same,Potency,[2],inactive
same,Potency,[3],inactive
same,Potency,[4],inactive
same,Potency,[5],inactive
same,Potency,[6],inactive
same,Potency,[7],inactive
CN(C)CCC(c1ccc(Cl)cc1)c1ccccn1 (centres undefined),Potency,[1],inactive
same,Potency,[2],inactive
same,Potency,[4],inactive
same,Potency,[5],inactive
same,Potency,[6],inactive
same,Potency,[7],inactive
N=C1N=C(N)c2cc3ccccc3cc21,Potency,[1],39.8 µM (active)
same,Potency,[2],39.8 µM (active)
same,Potency,[4],39.8 µM (active)
same,Potency,[5],25.1 µM (active)
same,Potency,[7],39.8 µM (active)
COc1ccccc1CNCCCCCCNCCCCCCCCNCCCCCCNCc1ccccc1OC,Potency,[8],inactive
same,outcome,[9],inactive
Cn1cc(C2=C(c3ccc(Cl)cc3Cl)C(=O)NC2=O)c2ccccc21,Potency,[10],inactive
same,Potency,[11],inactive
same,Potency,[8],inactive
same,outcome,[9],inactive

# Source: PubChem BioAssay (NCATS)
